Data: PubChem BioAssay (Tox21)
Where “and” joins values, the source holds several entries; their conditions need not be identical. Identical values can stand only once. Results filed as inconclusive are left out. Entries that show only a call come without a potency. The source holds several records for some structures; these can differ, active in one and inactive in another. Calls of active or inactive are those of the source. Unless noted, the call rests on the fitted dose curve; in most records, active means well fitted curve in the direction sought with a large enough effect in the repeat runs; inconclusive means weak or mixed curves; inactive means no such curve, though single readings can be large; an effect the other way counts as inactive or inconclusive.

Experiments:
[1] = qHTS assay to identify small molecule antagonists of the estrogen related receptor (ERR) signaling pathway from Tox21 library - cell viability counter screen (AID 1224834); further: nearly all actives have a fitted effect of over 30% in size; further: potency means the concentration at half of the fitted maximal effect
Summary of the method: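 After 17.5 h of compound exposure at 37 C, ERR cells are incubated with CellTiter-Fluor for 30 min and fluorescence intensity serves as the viability measure.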

[2] = target: Luciferin 4-monooxygenase (Photinus pyralis) (UniProt P08659); assay: qHTS assay to identify small molecule inhibitors of firefly luciferase (AID 1224835); further: nearly all actives have a fitted effect of over 25% in size; further: potency means the concentration at half of the fitted maximal effect
Sequence of Luciferin 4-monooxygenase (Photinus pyralis) (P08659 whole entry, looked up): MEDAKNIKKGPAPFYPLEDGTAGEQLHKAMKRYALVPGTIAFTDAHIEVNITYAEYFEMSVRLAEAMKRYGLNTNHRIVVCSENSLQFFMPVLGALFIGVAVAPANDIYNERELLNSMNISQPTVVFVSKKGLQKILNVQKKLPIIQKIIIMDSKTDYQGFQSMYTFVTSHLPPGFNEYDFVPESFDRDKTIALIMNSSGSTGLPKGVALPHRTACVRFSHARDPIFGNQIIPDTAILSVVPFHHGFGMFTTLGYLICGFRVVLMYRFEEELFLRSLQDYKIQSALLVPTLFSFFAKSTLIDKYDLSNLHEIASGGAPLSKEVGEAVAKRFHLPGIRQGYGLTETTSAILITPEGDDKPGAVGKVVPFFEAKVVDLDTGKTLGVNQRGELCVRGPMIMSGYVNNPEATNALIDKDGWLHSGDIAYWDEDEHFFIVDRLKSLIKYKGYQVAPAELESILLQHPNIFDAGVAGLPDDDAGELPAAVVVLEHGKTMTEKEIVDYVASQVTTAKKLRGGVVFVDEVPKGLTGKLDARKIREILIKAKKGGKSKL
Summary of the method: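 Quantitative HTS format; KM concentrations of both substrates. Purified P. pyralis FLuc activity quantified from luminescence images.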

[3] = qHTS assay to identify small molecule agonists of the constitutive androstane receptor (CAR) signaling pathway - cell viability counter screen (AID 1224836); further: nearly all actives have a fitted effect of over 45% in size; further: potency means the concentration at half of the fitted maximal effect
Summary of the method: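 Cells were seeded and incubated 4 hrs. Compounds were added across 15 concentrations together with PK11195 at 0.75 uM final. Plates were incubated 23 hrs at 37 C. CellTiter-Fluor was added and fluorescence measured.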

[4] = qHTS assay to identify small molecule antagonists of the constitutive androstane receptor (CAR) signaling pathway - cell viability counter screen (AID 1224837); further: nearly all actives have a fitted effect of over 45% in size; further: potency means the concentration at half of the fitted maximal effect
Summary of the method: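 Counter screen run in HepG2-CYP2B6-hCAR cells: 4 hr settle, compound titration (15 concentrations) with 50 nM CITCO, 23 hr at 37 C/5% CO2, CellTiter-Fluor fluorescence.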

[5] = target: Nuclear receptor subfamily 1 group I member 3 (Homo sapiens) (UniProt Q14994); assay: qHTS assay to identify small molecule antagonists of the constitutive androstane receptor (CAR) signaling pathway (AID 1224838);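 further: HepG2 cells stably expressing hCAR with CYP2B6 luciferase reporter stimulated by CITCO; nearly all actives have a fitted effect of over 40% in size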; further: potency means the concentration at half of the fitted maximal effect
Sequence of Nuclear receptor subfamily 1 group I member 3 (Homo sapiens) (Q14994 whole entry, looked up): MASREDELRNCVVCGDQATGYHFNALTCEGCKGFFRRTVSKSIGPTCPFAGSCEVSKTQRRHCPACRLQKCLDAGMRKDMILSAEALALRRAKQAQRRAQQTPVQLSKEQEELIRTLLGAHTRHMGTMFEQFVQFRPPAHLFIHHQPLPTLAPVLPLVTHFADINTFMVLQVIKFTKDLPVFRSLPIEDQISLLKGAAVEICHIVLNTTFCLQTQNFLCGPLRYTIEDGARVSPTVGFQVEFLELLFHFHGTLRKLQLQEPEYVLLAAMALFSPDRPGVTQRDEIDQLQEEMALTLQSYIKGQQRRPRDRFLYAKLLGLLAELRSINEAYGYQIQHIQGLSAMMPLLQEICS
Summary of the method: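 Cell line: HepG2 double-stable for hCAR and CYP2B6-2.2kb reporter. Agonist: CITCO, 50 nM final. Compounds: 15 concentrations, 24 h, 37 C. Detection: ONE-Glo luminescence.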

[6] = qHTS assay to identify small molecule antagonists of the estrogen related receptor signaling pathway with the pleiotropic PPARgamma coactivator (PGC) from Tox21 10K library - cell viability counter screen (AID 1224840; active means well fitted cell-killing curve with a large enough effect in the repeat runs, not every such curve was filed as active; further: nearly all actives have a fitted effect of over 40% in size; further: potency means the concentration at half of the fitted maximal effect)
Summary of the method: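 Following seeding of 2,000 PGC/ERR cells/well and 6 hours' incubation, test compounds were delivered in DMSO. The plates then sat 17.5 hours at 37 C before a fluorogenic live-cell protease reagent (CellTiter-Fluor) was read after 30 min.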

[7] = target: Thyrotropin receptor (Homo sapiens) (UniProt P16473); assay: qHTS assay to identify small molecule agonists of the thyroid stimulating hormone receptor (TSHR) signaling pathway (AID 1224843; calls by dose curve; further: nearly all actives have a fitted effect of over 45% in size)
Sequence of Thyrotropin receptor (Homo sapiens) (P16473 whole entry, looked up): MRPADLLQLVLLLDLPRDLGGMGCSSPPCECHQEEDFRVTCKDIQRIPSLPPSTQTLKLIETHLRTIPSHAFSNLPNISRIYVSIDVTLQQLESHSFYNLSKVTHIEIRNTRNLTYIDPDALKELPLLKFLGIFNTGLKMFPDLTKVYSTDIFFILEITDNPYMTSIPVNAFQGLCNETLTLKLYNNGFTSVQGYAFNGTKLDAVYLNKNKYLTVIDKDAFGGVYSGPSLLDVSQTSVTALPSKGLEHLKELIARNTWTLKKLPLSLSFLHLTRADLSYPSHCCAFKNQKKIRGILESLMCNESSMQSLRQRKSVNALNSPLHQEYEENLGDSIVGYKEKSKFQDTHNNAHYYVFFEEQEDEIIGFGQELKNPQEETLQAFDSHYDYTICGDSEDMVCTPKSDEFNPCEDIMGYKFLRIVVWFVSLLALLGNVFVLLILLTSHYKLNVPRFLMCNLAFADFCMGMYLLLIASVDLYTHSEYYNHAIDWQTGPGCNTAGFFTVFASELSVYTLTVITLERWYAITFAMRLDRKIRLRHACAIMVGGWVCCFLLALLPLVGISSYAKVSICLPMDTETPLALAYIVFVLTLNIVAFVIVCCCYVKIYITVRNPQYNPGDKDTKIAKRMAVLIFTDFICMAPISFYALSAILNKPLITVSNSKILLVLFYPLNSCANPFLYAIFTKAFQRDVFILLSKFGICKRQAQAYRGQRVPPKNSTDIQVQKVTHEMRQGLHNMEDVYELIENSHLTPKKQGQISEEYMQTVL
Summary of the method: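 TSHR-expressing HEK293 cells (800 per well) were exposed to compounds for 30 min at room temperature. cAMP was then detected by HTRF competition with cAMP-d2 and anti-cAMP cryptate, read after 1 h at room temperature. Fifteen concentrations, triplicate.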

[8] = qHTS assay to identify small molecule agonists of the hypoxia (HIF-1) signaling pathway - cell viability counter screen (AID 1224844; calls by dose curve; further: nearly all actives have a fitted effect of over 50% in size; further: potency means the concentration at half of the fitted maximal effect)
Summary of the method: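 Cells (HRE-bla ME-180, 2,000 per well) sat 5 hrs at 37C, got compound for 17 hrs, were read for CCF4-AM FRET, and were finally lysed with CellTiter-Glo for a 30 min room-temperature luminescence read.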

[9] = qHTS assay to identify small molecule agonists of H2AX (AID 1224845; active means well fitted activation curve with a large enough effect in the signal ratio in the repeat runs, not every such curve was filed as active; the % refers to the signal ratio)
Summary of the method: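 Wild-type CHO-K1 cells plated overnight, then exposed 3 hr at 37C to compounds at 15 concentrations (0.76% DMSO). Lysed, then HTRF anti-pH2AX(S139)-cryptate/anti-H2AX-d2 detection after 24 hr at room temperature; emissions 665 and 620 nm.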

[10] = qHTS assay to identify small molecule agonists of H2AX - cell viability counter screen (AID 1224847; calls by dose curve; further: nearly all actives have a fitted effect of over 30% in size; further: potency means the concentration at half of the fitted maximal effect)
Summary of the method: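 Cytotoxicity counter screen in wild-type CHO-K1 cells: a 3 hr compound treatment at 37C across 15 concentrations, followed by CellTiter-Glo luminescence to gauge viable cells.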

[11] = qHTS RealTime-Glo MT Cell Viability Assay in HepG2 cells - 24 hour (AID 1224867); further: nearly all actives have a fitted effect of over 50% in size; further: potency means the concentration at half of the fitted maximal effect
Summary of the method: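 Tox21 10K library screened in qHTS format on HepG2 cells carrying RealTime-Glo reagents. Compounds were added after a 5 h preincubation, and the luminescent signal from continuous culture was measured repeatedly during 40 h treatment.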

[12] = A CellTox Green Cytotoxicity Assay to monitor cytotoxicity in HEK293 cells - 0 hour (AID 1224869); further: nearly all actives have a fitted effect of over 50% in size
Summary of the method: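 Fluorescence intensity, read at 0, 8, 16, 24, 32 and 40 h of compound treatment, reflected dye binding to DNA of dead HEK293 cells; compounds (23 nL, DMSO) were added 5 h after plating cells with reagent.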

[13] = target: Nuclear receptor subfamily 1 group I member 3 (Homo sapiens) (UniProt Q14994); assay: qHTS assay to identify small molecule agonists of the constitutive androstane receptor (CAR) signaling pathway (AID 1224839); further: nearly all actives have a fitted effect of over 15% in size; further: potency means the concentration at half of the fitted maximal effect;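 on activation: HepG2 cells stably carrying human CAR and a CYP2B6 luciferase reporter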
Summary of the method: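 Cells were plated and incubated 4 hrs, then dosed with compounds at 15 concentrations. PK11195 was added to 0.75 uM final. After 24 hrs at 37 C, luciferase luminescence was measured.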

[14] = qHTS assay to identify small molecule antagonists of the estrogen related receptor signaling pathway with the pleiotropic PPARgamma coactivator (PGC) from Tox21 10K library (AID 1224841; call rule not given here; further: actives are mostly falling curves and most rising ones were filed inactive; nearly all actives have a fitted effect of over 50% in size; further: potency means the concentration at half of the fitted maximal effect)
Summary of the method: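 qHTS antagonist format: PGC/ERR cells, 2k/well, compound in DMSO by pin transfer after 6 h attachment, 18 h treatment at 37 C, One-Glo luminescence read at 30 min.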

[15] = qHTS assay to identify small molecule agonists of the estrogen related receptor signaling pathway with the pleiotropic PPARgamma coactivator (PGC) from Tox21 10K library (AID 1224842); further: nearly all actives have a fitted effect of over 15% in size; further: potency means the concentration at half of the fitted maximal effect
Summary of the method: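 PGC/ERR reporter cells (NTP line) were seeded 2,000 per well, rested 6 h at 37 C/5% CO2, then pin-dosed with compounds in DMSO for 18 h at 37 C; luciferase read by One-Glo luminescence after 30 min at room temperature.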

[16] = qHTS assay to identify small molecule antagonists of the estrogen related receptor (ERR) signaling pathway from Tox21 library (AID 1224848); further: nearly all actives have a fitted effect of over 50% in size; further: potency means the concentration at half of the fitted maximal effect
Summary of the method: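 Cells: ERR line, 2,000/well; 6 h preincubation 37 C/5% CO2. Cpd in DMSO via pin tool; 18 h, 37 C. ONE-Glo, 30 min RT, luminescence.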

[17] = qHTS assay to identify small molecule agonists of the estrogen related receptor (ERR) signaling pathway from Tox21 library (AID 1224849; calls by dose curve; further: nearly all actives have a fitted effect of over 15% in size); conditions: ERR reporter cell line, ONE-Glo luciferase, 18 h
Summary of the method: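 Screening used an NTP-provided ERR luciferase cell line. Compounds in DMSO were added 6 h after seeding and left 18 h at 37 C before a 30 min ONE-Glo step and luminescence reading.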

[18] = qHTS RealTime-Glo MT Cell Viability Assay in HEK293 cells - 32 hour (AID 1224868); further: nearly all actives have a fitted effect of over 50% in size; further: potency means the concentration at half of the fitted maximal effect
Summary of the method: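 Luminescence generated by NanoLuc from substrate produced by living HEK293 cells served as the viability signal. Each value reflects the reading at its stated time point during continuous 40 h compound exposure at 37 C.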

[19] = qHTS assay to identify small molecule agonists of the hypoxia (HIF-1) signaling pathway (AID 1224846; active means well fitted activation curve with a large enough effect in the signal ratio in the repeat runs, not every such curve was filed as active; the % refers to the signal ratio)
Summary of the method: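 A low-serum medium (0.5% dialyzed FBS) holding 2,000 HRE-bla ME-180 cells per well is preincubated for 5 hrs, dosed with compounds by pintool, and kept a further 17 hrs at 37C, 5% CO2 before CCF4-AM FRET detection of beta-lactamase.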

SMILES | Potency [1] | Potency [2] | Potency [3] | Potency [4] | Potency [5] | Potency [6] | Potency [7] | Potency [8] | outcome [9] | Potency [10] | Potency [11] | Potency [12] | Potency [13] | Potency [14] | Potency [15] | Potency [16] | activity change, positive = activation ([17]; at 42.5 µM (top of the series)) | Potency [18] | Potency [19] | activity change, positive = activation ([17]; at 92.4 µM (top of the series))
Nc1ccc(S(=O)(=O)Nc2cnc3ccccc3n2)cc1 | inactive | inactive | inactive | inactive | inactive | inactive | inactive | inactive | inactive | inactive | inactive | inactive |  |  |  |  |  |  |  | 
Oc1ccc(O)cc1 | inactive | inactive | inactive | inactive | inactive | inactive |  | inactive |  |  | inactive | inactive | 30.5 µM (active) and 34.4 µM (active) |  |  |  |  |  |  | 
COc1cccc2c1C(=O)c1c(O)c3c(c(O)c1C2=O)C[C@@](O)(C(=O)CO)C[C@@H]3O[C@H]1C[C@H](N)[C@H](O)[C@H](C)O1 | 2.17 µM (active) and 6.68 µM (active) | 15.5 µM (active) | 6.85 µM (active) and 6.68 µM (active) | 2.17 µM (active) and 5.96 µM (active) | 137 nM (active) and 1.06 µM (active) |  | inactive | 5.49 µM (active) and 10.7 µM (active) |  | inactive | inactive and 1.69 µM (active) | inactive | inactive | inactive | 216 nM (active) and 596 nM (active) | inactive | -2.08% (inactive) and 0.0204% (inactive) | 123 nM (active) and 213 nM (active) |  | 
CN(C)c1nc(N(C)C)nc(N(C)C)n1 | inactive | inactive | inactive | inactive | inactive | inactive | inactive | inactive | inactive | inactive | inactive | inactive |  |  |  |  |  | inactive |  | 
CCCCC(CC)COC(=O)c1ccc(N(C)C)cc1 (stereo not given) | inactive | inactive | inactive | inactive |  | inactive | inactive | inactive | inactive | inactive | inactive | inactive | 24.5 µM (active) and inactive |  |  |  |  |  | inactive | 
Clc1nc(Cl)c(Cl)c(Cl)c1Cl | inactive | inactive | inactive | inactive |  | inactive | inactive | inactive | inactive | inactive | inactive | inactive | inactive | inactive | inactive | inactive |  |  | inactive | 4.58% (inactive) and 5.62% (inactive)
Nc1ncnc2nc[nH]c12 | inactive | inactive | inactive | inactive |  | inactive | inactive | inactive | inactive |  | inactive | inactive | inactive | inactive | 54.5 µM (active) | inactive |  | inactive |  | 111% (active)
CC(=O)c1ccccn1 | inactive | inactive | inactive | inactive |  | inactive | inactive | inactive | inactive | inactive | inactive | inactive | inactive |  |  |  |  |  | inactive | 
O=C(COc1ccc(Cl)cc1)N1CCN(Cc2ccc3c(c2)OCO3)CC1 | inactive | inactive | inactive | inactive |  | inactive | inactive | inactive | inactive | 101 µM (active) and inactive | inactive | inactive | inactive | 43.3 µM (active) | inactive | 27.3 µM (active) and 18.8 µM (active) | -37.2% (inactive) | 43.6 µM (active) | inactive | -59.3% (inactive)
CCC(C)(O)CCCC(C)C (stereo not given) | inactive | inactive | inactive | inactive |  | inactive | inactive | inactive | inactive | inactive | inactive | inactive | inactive |  |  |  |  | inactive | inactive | 
CCCCOCCOCCOCCO | inactive | inactive | inactive | inactive |  | inactive | inactive | inactive | inactive | inactive | inactive | inactive | inactive | inactive | inactive | inactive | 2.27% (inactive) | inactive | inactive | -1.73% (inactive)
C#C[C@]1(O)CC[C@H]2[C@@H]3CCC4=Cc5oncc5C[C@]4(C)[C@H]3CC[C@@]21C | 30.6 µM (active) and 26.6 µM (active) | inactive | inactive | inactive | inactive | 48.6 µM (active) and inactive |  | inactive | inactive | 89.8 µM (active) |  | inactive |  | 24.3 µM (active) and 23.7 µM (active) | inactive | 24.3 µM (active) and 23.7 µM (active) | -54.8% (inactive) |  |  | -70.8% (inactive)
CCCCCCCCCC(=O)OC | inactive | inactive | inactive | inactive |  | inactive | inactive | inactive | inactive | inactive | inactive | inactive | inactive |  |  |  |  | inactive | inactive | 
CCCc1c(OCCCCc2nn[nH]n2)ccc(C(C)=O)c1O | inactive | inactive | inactive | inactive |  | inactive | inactive | inactive | inactive | inactive | inactive | inactive | inactive |  |  |  |  | inactive |  | 
Nc1ccc(Nc2ccccc2)cc1 | 54.5 µM (active) and 27.3 µM (active) | 79.7 µM (active) | inactive | inactive | inactive | inactive |  | inactive |  | 89.8 µM (active) and 50.5 µM (active) | inactive | inactive |  |  |  |  |  |  | inactive | 
